Data: PubChem BioAssay

The compounds below were run on Fibrinogen (Alexa647-labelled) (assay: fibrinogen binders on compound microarrays, profiling panel, artefact control for SMM control-protein annotation, biochemical, small-molecule microarray, 635/667 nm fluorescence (AID 1131;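 also: z-score merges 667 nm fluorescence with per-spot signal-to-noise over triplicate slides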)). Details: fibrinogen-A647 binding fluorescence, higher = more signal.

SMILES | composite z-score
CCC#CCN(Cc1ccccc1Br)[C@H](/C=C/C1CC1)[C@@H](O)Cc1ccccc1 | -0.805
CCCCN1CC=CC23O[C@@H]4/C=C\CCCOC(=O)C4[C@H]2C(=O)N(CCO)[C@@H]3C1=O (stereo partly specified) | -1.25
C=CCNC(=O)[C@@H]1[C@H]2C(=O)O[C@H](c3ccccc3)[C@H](c3ccccc3)N2[C@H](c2ccccc2OCCO)[C@@]12C(=O)N(C(=O)OCCOC)c1ccc(C#CC3(O)CCCCCC3)cc12 | 0.905
O=C(C1N=C(c2ccc(OCCCO)cc2)N(c2ccccc2)O1)N1CCCCC1 (stereo unspecified) | 1
CN(C)CCCCCCNC(=O)[C@@H]1C[C@@H]2C(=O)N3CCC[C@H]3C(=O)N2[C@@H]1c1cccc(OCCO)c1 | 0.552
COC(=O)[C@@]1(Cc2ccccc2)[C@H]2c3cc(C(=O)N(C)C)n(Cc4ccc(C)o4)c3C[C@H]2CN1C(=O)c1ccccc1 | 0.705
O[C@@H](Cc1ccccc1)[C@@H](/C=C/C1CC1)N(CC#Cc1ccccc1)Cc1ccccc1Br | -0.651
COCC(=C=CC[C@H](O)c1ccc(OCCO)cc1)CCO | -0.142
NCCCCCNC(=O)[C@H]1C[C@H]2C(=O)N3CCC[C@H]3C(=O)N2[C@H]1c1cccc(OCCO)c1 | 0.83
CCCC[C@@H]1C[C@H]1[C@@H](NC(=O)c1cccs1)c1ccccc1C(F)(F)F | 0.982
CCOC(=O)C[C@H]1[C@H](OC(=O)Cc2ccc3c(c2)OCO3)[C@@H](NC(=O)C2CCCCC2)c2cc(OCCCO)ccc2N1C(=O)c1ccccc1 | 0.744
COc1cc(C(O)C2C=CC3C(=O)N(C)C(=O)C3N2Nc2ccccc2)cc(OC)c1OC (stereo unspecified) | 1
COc1ccc([Si](C)(C)[C@@H]2[C@@H](CC(=O)N3Cc4ccccc4C[C@H]3CO)O[C@]3(C(=O)N(Cc4ccc(N5C(=O)c6cccc7cccc5c67)cc4)c4ccccc43)[C@H]2C)cc1 | 0.706
C=CCC(OC(C)=O)[C@@H]1[C@@H](N(Cc2ccc(-c3cccc(C(F)(F)F)c3)o2)C(=O)c2ccc(-c3ccccc3)cc2)c2cc(OCCCO)ccc2N1C(=O)Cc1ccc2ccccc2c1 (stereo partly specified) | 0.229
C=CCNC(=O)[C@H]1[C@@H]2C(=O)O[C@@H](c3ccccc3)[C@@H](c3ccccc3)N2[C@@H](c2ccccc2OCCO)[C@]12C(=O)N(C(=O)OCCOC)c1ccc(C#CC3(O)CCCCCC3)cc12 | 0.579
COc1ccc([Si](C)(C)[C@@H]2[C@@H](CCO)O[C@]3(C(=O)N(Cc4cccc(NC(=O)[C@H](C)O)c4)c4ccccc43)[C@H]2C)cc1 | 0.694
CCCCC[C@H]1OC[C@@]23C=C(Br)[C@@H](CC12)[C@@]1(CO1)C3=O (stereo partly specified) | -0.411
C=CCN1Cc2ccccc2[C@@H]2OC(c3ccc(OCCCO)cc3)=N[C@]2(CC=C)C1=O | 0.542

SMILES | composite z-score
Cc1ccc(NN2C(C(O)c3c(F)cccc3Cl)C=CC3C(=O)N(C4CCCCC4)C(=O)C32)cc1 (stereo unspecified) | 1.04
CCCCC(CC)C(O)C1C=CC2C(=O)N(c3ccccc3)C(=O)C2N1Nc1ccc(C#N)cc1 (stereo unspecified) | 0.922
NC(=O)[C@H]1[C@@H]2C(=O)O[C@@H](c3ccccc3)[C@@H](c3ccccc3)N2[C@@H](c2ccc(OCCO)cc2)[C@]12C(=O)Nc1ccc(C#CCCO)cc12 | 0.746
CCC1=C2CN(Cc3ccccc3)[C@@H](C(=O)Cc3ccccc3)C2C=CCC1 (stereo partly specified) | 0.666
[N-]=[N+]=Nc1ccccc1C[C@]1(C(=O)NCC(O)CO)COC(c2ccc(OCCCO)cc2)=N1 (stereo partly specified) | 0.579
CCCC=C(CCC)[C@@H](NP(=O)(c1ccccc1)c1ccccc1)c1ccc(-c2ccccc2)cc1 | 0.997
CCOC(=O)C[C@H]1[C@H](OC(=O)c2ccc(C(=O)c3ccccc3)cc2)[C@@H](NC(=O)c2ccc(-c3ccccc3)cc2)c2cc(OCCCO)ccc2N1C(=O)Cc1ccc(OC)cc1 | 0.544
CO[C@H]1O[C@H](CO)[C@@H](OC(=O)CCc2ccccc2)[C@@H]2OC(=O)[C@@H](Cc3ccccc3)C/C=C/C[C@H](Cc3ccccc3)C(=O)O[C@@H]12 | 0.28
CCOC(=O)C1=C[C@@H](c2ccccc2)N(S(=O)(=O)c2ccc(C)cc2)[C@H]1c1ccc(OC)cc1 | 0.935
[N-]=[N+]=Nc1ccccc1C[C@]1(C(=O)NCCN2CCOCC2)COC(c2ccc(OCCCO)cc2)=N1 | 0.649
COc1ccc([Si](C)(C)[C@H]2[C@H](CC(=O)N3Cc4ccccc4C[C@H]3CO)O[C@@]3(C(=O)N(Cc4ccc(N5CCOC5=O)cc4)c4ccccc43)[C@@H]2C)cc1 | 0.339
CS(=O)(=O)CCOC(=O)C1=CC(c2ccc(CO)cc2)=CC(C2CC2)N(Cc2sc3ccccc3c2Cl)C=C1C(=O)OCCS(C)(=O)=O (stereo unspecified) | 0.88
CCCCNC(=O)c1ccc(C#CC(C)(C)C)c(OC(C)=O)c1 | 0.587
O=C1C2C=CC(C(O)c3ccco3)N(Nc3ccccc3F)C2C(=O)N1c1ccccc1 (stereo unspecified) | 0.791
COc1cc(NN2C(C(O)c3ccco3)C=CC3C(=O)N(C)C(=O)C32)cc(OC)c1OC (stereo unspecified) | 0.127
COC(=O)[C@@]1(Cc2ccc(F)cc2)[C@H]2c3cc(C(=O)N(C)C)n(CCc4ccc(OC)c(Br)c4)c3C[C@H]2CN1C(=O)c1ccccc1 | 0.626
CC(C)[Si](C#CCCCC#N)(O[C@H](c1ccccc1)c1cn(Cc2ccccc2)nn1)C(C)C | 0.534
COCCOC(=O)N1C(=O)[C@@]2(c3cc(C#CC4(O)CCCCCC4)ccc31)[C@H](C(=O)Nc1nc3ccccc3s1)[C@H]1C(=O)O[C@H](c3ccccc3)[C@H](c3ccccc3)N1[C@@H]2c1ccc(O)cc1 | 0.942
